Results: PubChem BioAssay (NCI)
This is part of a sample that, as a whole, favours compounds with a hit. Of some 83,000 tested, about 20% had one in any assay.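 Negative percent growth values reflect cell death: -40 means 40% of the cells present at the start died, and -100 means all died.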 Unmarked numbers belong to inactive results. The source made the active and inactive calls. The calls were made as follows: active = growth percent below 10; inactive = the rest.

Test system: OVCAR-8 ovarian
Experiment: NCI-60 one-dose screen, 48 h (100 = growth as untreated, 0 = no growth, -100 = all killed)
Details: 10 µM unless noted

First: COc1cc(O)c2c(=O)c3c(CC=C(C)C)cc(OC)c(O)c3oc2c1
Second: COC(=O)c1ccc2cc(OC)c(OC)cc2c1
The growth of the first is lower: 26.4% for the first, 104% for the second.

Going from Cc1nc2sc(C(=O)Nc3cccc4ccccc34)c(N)c2cc1C(=O)c1ccccc1 to COc1ccc(C=Nc2c(C(=O)Nc3cccc(Cl)c3C)sc3nc(C)c(C(=O)/C=C/c4ccc(OC)cc4)cc23)cc1, the growth falls from 23.7% to 21%.

First: Cc1cc(C(=O)CCCC(=O)c2cc(C)c(O)c(C)c2)cc(C)c1O
Second: COC(=O)c1c(C)nc(C)c2c1C(=O)C=C(NCc1ccccc1)C2=O
The growth of the first is higher: 104% for the first, 97.8% for the second.

Compared with FC(F)(F)c1[nH]ncc1-c1nc2ccc3[nH]ncc3c2c2c1CCCC2, Fc1ccc2[nH]cc(-c3nc(-c4c[nH]c5c(Cl)nccc45)cs3)c2c1 is higher in growth: 13.7% for the first, 52% for the second.

Compared with Nc1ncnc2c1N=C(c1ccc(F)cc1)CC(c1cccc(Nc3ccnc4cc(Cl)ccc34)c1)N2 (stereo not drawn), O=C(/C=C/c1cccc(Oc2ccccc2)c1)c1ccc(Nc2nc(Nc3ccc(F)cc3)nc(Nc3ccc(Cl)cc3)n2)cc1 is higher in growth: 82.2% for the first, 104% for the second.

Going from COc1cc(C=Nc2oc(-c3ccccc3)c(-c3ccccc3)c2C#N)cc(CN2CCCC2)c1O to COc1ccc(C2CC(c3ccccc3)=NN2C(=O)c2cc(OC)c(OC)c(OC)c2)cc1O (stereo not drawn), the growth falls from 107% to 24.4%.

First: CCCCO[C@@H]1C=C2[C@H]3CC(C)(C)C(=O)C[C@]3(C(=O)O[C@@H]3O[C@H](CO[C@@H]4O[C@H](CO)[C@@H](OC5OC(C)C(O)C(O)C5O)[C@H](O)[C@H]4O)[C@@H](O)[C@H](O)[C@H]3O)CC[C@@]2(C)[C@]2(C)CC[C@H]3C(C)(C)C(=O)CC[C@]3(C)[C@@H]12 (stereo partly drawn)
Second: C=C1CC[C@@H]2C(C)(C)[C@H](O)CC[C@@]2(C)[C@@H]1COc1ccc2ccc(=O)oc2c1
The growth of the first is higher: 94.4% for the first, 17% for the second.

Compared with COc1ccc2cc(-c3nc4ccc(C)cn4c3NCc3ccco3)c(=O)[nH]c2c1, Cc1ccc(O)c(NC(=O)c2cccc(Nc3ccnc(C(F)(F)F)c3)c2)c1 is lower in growth: 78.5% for the first, 73.2% for the second.

Going from c1csc(-c2cn3nc(-c4c[nH]c5ccccc45)sc3n2)c1 to O=C(c1cccc(N2CCOCC2)n1)c1c[nH]c2ccccc12, the growth rises from 29.2% to 89.9%.

Compared with C=C[C@@]1(C)CC(=O)[C@@H](C(C)(C)c2cn(C)c3ccc(Br)cc23)C[C@@H]1O[Si](C)(C)C(C)(C)C, COc1ccc(/C=C2\CN(C(=O)C(Cl)Cl)C/C(=C\c3ccc(OC)c(OC)c3)C2=O)cc1OC is lower in growth: 101% for the first, 19.1% for the second.

Going from COCCOC(C)C(/C=N/NC(N)=S)=N/NC(N)=S (stereo not drawn) to Cc1nn(C)c2ncnc(N/N=C/c3cccc(O)c3O)c12, the growth falls from 57.1% to 18.2%.

Compared with Cc1cc(N2CCN(CC(=O)Nc3ccc4c(ccn4Cc4ccccc4)c3)CC2)nc(N2CCOCC2)n1, O=C(O)CC(C(=O)O)/C(=C\c1ccccc1)c1ccccc1 (stereo not drawn) is higher in growth: 68.2% for the first, 100% for the second.

Compared with CCCN(CCSSCCNc1nc(N(C)O)nc(N(C)O)n1)c1nc(N(C)O)nc(N(C)O)n1, CCOC(=O)c1cn2ncnc(Oc3ccc(NC(=O)NC4CC4)c(Cl)c3)c2c1C is higher in growth: 70.9% for the first, 98.6% for the second.

COC12C=C/C(=C(/C(=O)OCc3csc(SC)n3)C(=O)CCCCCCCCC3(OC)C=C/C(=C(/C(=O)OCc4cnc(SC)s4)C(=O)CCCCCCCC1)O3)O2 (stereo not drawn) was tested, and the growth was 27%.

COC(=O)c1c2c(c(C)[n+]([O-])c1C)C(=O)C(NCc1ccccc1)=CC2=O was tested, and the growth was 5.27% (active).
NCCCNc1nc2ccccc2c2c(=O)c3cc(Cl)ccc3sc12 was tested, and the growth was -48.4% (active).
With O=C1C=CC2(O)OC/C(=C\c3ccccc3)C(O)=C2C1=O (stereo not drawn) the growth was 8.41% (active).
With Cc1ncc(C(=O)Nc2ccc(CN3CCN(C)CC3)c(C(F)(F)F)c2)cc1C#Cc1cnc(N)c2ccc(C#N)cc12 the growth was 3.22% (active).
For COC1C(O)CC(OC2CC(OC3CC(O[C@@H]4C(=O)c5c(cc6cc(OC7CC(OC8CC(O)C(O)C(C)O8)C(O)C(C)O7)c(C)c(O)c6c5O)CC4[C@H](OC)[C@@H](O)C(C)=O)OC(C)C3O)OC(C)C2O)OC1C (stereo partly drawn), the growth was 8.72% (active).
In the case of Cc1c2cnccc2c(C)c2c1c1cc(CO)ccc1n2C, the growth is reported as -13.8% (active).
